Source: PubChem BioAssay
Where “and” joins values, the source holds several entries; their conditions need not be identical. Equal entries are not always repeated. Records with an inconclusive call do not appear. Calls of active or inactive are those of the source. Unless noted, no cut-off is given here; in the data, nearly all actives have AC50 up to about 26 µM.

Experiments:
[1] = P. berghei load reduction in hepatocytes – cell-based, HepG2, luciferase luminescence, HepG2 viability, primary screen (AID 624349; in the data active = parasite load remaining mostly below about 12%, no sharp cut-off; inactive = mostly above about 10%;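 note: 100% = mean of DMSO negative control wells on the same plate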); settings: P. berghei liver stage in HepG2, luciferase luminescence, concentration not given here; parasite load remaining: stronger effect = lower value; viability: measured here: HepG2 viability without parasites
[2] = system: Aerobactin synthetase IucA (Klebsiella pneumoniae); assay: inhibition of K. pneumoniae IucA enzyme – biochemical, Tocris library, absorbance (AID 1345561; call rule not given here;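 note: 100% = enzyme without compound and 0% = no enzyme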); settings: purified IucA enzyme assay, absorbance (OD) read-out; stronger effect = lower value;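 tested at 8 µM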
[3] = viability loss in pontine glioma line – cell-based, SU-DIPG-XVII, MIPE5.0, CellTiter-Glo, qHTS, dose response (AID 1347060); settings: CellTiter-Glo ATP luminescence;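 for AC50: cells exposed to compound for 48 hours before viability readout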
[4] = viability loss in pontine glioma line – cell-based, SU-DIPG-XIII, MIPE4.0, CellTiter-Glo, qHTS, dose response (AID 1347061; cut-off not given, nearly all actives have AC50 up to about 37 µM;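 note: cells exposed to compound for 48 hours before readout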); settings: CellTiter-Glo ATP luminescence
[5] = viability loss in pontine glioma line – cell-based, JHH-DIPG-1, MIPE4.0, CellTiter-Glo, qHTS, dose response (AID 1347062; cut-off not given, nearly all actives have AC50 up to about 27 µM;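 for AC50: cells exposed to compound for two days before readout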); settings: JHH-DIPG-1 viability, CellTiter-Glo ATP luminescence
[6] = viability loss in pontine glioma line – cell-based, SU-DIPG-IV, MIPE4.0, CellTiter-Glo, qHTS, dose response (AID 1347063; cut-off not given, nearly all actives have AC50 up to about 30 µM;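 note: compound exposure lasted 48 hours before the viability readout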); settings: CellTiter-Glo ATP luminescence
[7] = viability loss in pontine glioma line – cell-based, SU-DIPG-XXV, MIPE5.0, CellTiter-Glo, qHTS, dose response (AID 1347065); settings: CellTiter-Glo ATP luminescence;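 note: cells exposed to compound for 48 hours before ATP readout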
[8] = growth inhibition of DIPG cells – cell-based, MIPE4.0 library, CellTiter-Glo luminescence, qHTS (AID 1347066; cut-off not given, nearly all actives have AC50 up to about 30 µM;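 note: cells exposed to compound for 48 hours before readout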); settings: SU-DIPG-VI viability, CellTiter-Glo ATP luminescence
[9] = JHH-DIPG-1 glioma cell viability, MIPE5.0 library, CellTiter-Glo luminescence, qHTS (AID 1347067); settings: JHH-DIPG-1 glioma viability, CellTiter-Glo ATP luminescence;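 note: cells exposed to compound for 48 hours before readout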
[10] = viability loss with induced miR-34 in A549 – imaging, A549 dox-inducible miR-34, nuclei and caspase counts, primary screen (AID 1347080;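 active = compounds whose cell count with miR-34 switched on is under 0.7 times the count with it off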); settings: A549 miR-34 inducible, Hoechst nuclei count, 48 h
[11] = MELAS cybrid and Rieske KO viability enhancers – cell-based, MELAS cybrids, Rieske KO mouse fibroblasts, CellTiter-Glo, primary screen (AID 1508586;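 active = mean z-score across replicates of 1.96 or higher in either the MELAS or the Rieske mutant cell line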;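 note: z relative to plate mean and SD of compound and empty wells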); settings: low glucose
[12] = galactose survival enhancers in mitochondrial complex I cybrids – cell-based, galactose medium, ATP luminescence, primary screen (AID 1645843;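 active = z-score of at least 1.8 in each of two replicates, scored against plate mean and spread of sample wells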;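 note: positive z means more ATP and so rescue of galactose-driven cybrid death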); settings: complex I mutant cybrid cells, 72 h, stronger effect = higher value
[13] = viability loss in pontine glioma line – cell-based, SU-DIPG-XIII, MIPE5.0, CellTiter-Glo, qHTS, dose response (AID 1347064; cut-off not given, nearly all actives have AC50 up to about 23 µM;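 for AC50: cells exposed to compound for 48 hours before the viability read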); settings: CellTiter-Glo ATP luminescence
[14] = growth inhibition of DIPG cells – cell-based, MIPE5.0 library, qHTS (AID 1347068; cut-off not given, nearly all actives have IC50 up to about 30 µM;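 for IC50: cells exposed to compound for 48 hours before viability readout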); settings: SU-DIPG-XXV viability
[15] = compounds altering HSF1 focus formation in cells – imaging, Selleck Cancer Library (AID 1347162; in the data active = plate-normalised HSF1 focus index below about 0.46); settings: human cells, HSF1 nuclear foci imaging, at 10 µM; SSMD: measured here: HSF1 foci SSMD mean; cell count: measured here: cell number; plate-normalised HSF1 focus index: stronger effect = lower value
[16] = stronger effect = lower value, cell number ratio, induced over uninduced
[17] = measured here: relative caspase fold change +Dox/-Dox
[18] = measured here: total cells with miR-34 induction, stronger effect = lower value
[19] = measured here: total cells without miR-34 induction
[20] = MELAS cybrid survival, CellTiter-Glo 48 h, stronger effect = higher value
[21] = Rieske KO mouse fibroblast survival, CellTiter-Glo 72 h

CC[C@H](NC(C)C)[C@H](O)c1ccc(O)c2[nH]c(=O)ccc12
parasite load remaining [1]: 42.5% (inactive) | viability [1]: 102% | remaining activity [2]: 95.2% (inactive) | outcome [3]: inactive | outcome [4]: inactive | outcome [5]: inactive | outcome [6]: inactive | outcome [7]: inactive | outcome [8]: inactive | outcome [9]: inactive | fold change [10, 16]: 0.929 (inactive) and 0.941 (inactive) | fold change [10, 17]: 0.691 and 1.28 | cell count [10, 18]: 8730 and 10200 | cell count [10, 19]: 9400 and 10800 | z-score [11, 20]: -0.163 (inactive) | z-score [11, 21]: -0.0411 | z-score [12]: 0.095 (inactive) and 0.72 (inactive)

COc1cc(OC)c(NC(=O)Nc2cc(C)on2)cc1Cl
remaining activity [2]: 101% (inactive) | outcome [3]: inactive | outcome [4]: inactive | outcome [5]: inactive | outcome [6]: inactive | outcome [13]: inactive | outcome [7]: inactive | outcome [8]: inactive | outcome [9]: inactive | fold change [10, 16]: 0.801 (inactive) and 0.945 (inactive) | fold change [10, 17]: 0.762 and 1.52 | cell count [10, 18]: 8290 and 9250 | cell count [10, 19]: 10400 and 9800 | z-score [11, 20]: -0.366 (inactive) | z-score [11, 21]: 1.34 | z-score [12]: 1.75 (inactive)

Nc1ncnc2nc(-c3ccc(N4CCOCC4)nc3)cc(-c3cccc(Br)c3)c12
parasite load remaining [1]: 57.8% (inactive) | viability [1]: 155% | remaining activity [2]: 93.4% (inactive) | outcome [3]: inactive | outcome [5]: inactive | outcome [13]: inactive | outcome [9]: inactive | fold change [10, 16]: 0.949 (inactive) | fold change [10, 17]: 1.03 | cell count [10, 18]: 7250 | cell count [10, 19]: 7640 | z-score [12]: 2.27 (active)

Cc1cc(I)ccc1Nc1c(C(=O)NOCC2CC2)cc(F)c(F)c1F
parasite load remaining [1]: 55.5% (inactive) | viability [1]: 67.8% | remaining activity [2]: 104% (inactive) | AC50 [3]: 5.9 µM (active) | AC50 [13]: 6.61 µM (active) | AC50 [7]: 9.34 µM (active) | AC50 [9]: 4.17 µM (active) | IC50 [14]: 10.5 µM (active) | fold change [10, 16]: 1.12 (inactive) | fold change [10, 17]: 1.32 | cell count [10, 18]: 1290 | cell count [10, 19]: 1150 | z-score [12]: -0.65 (inactive)

CN1C(=O)C(Cc2c[nH]c3ccccc23)NC1=S (stereo not drawn)
parasite load remaining [1]: 48.6% (inactive) | viability [1]: 96.5% | remaining activity [2]: 89.8% (inactive) | outcome [3]: inactive | outcome [4]: inactive | outcome [5]: inactive | outcome [13]: inactive | outcome [7]: inactive | outcome [8]: inactive | outcome [9]: inactive | outcome [14]: inactive | fold change [10, 16]: 0.887 (inactive) and 0.965 (inactive) | fold change [10, 17]: 0.523 and 1.02 | cell count [10, 18]: 7790 and 8210 | cell count [10, 19]: 8780 and 8510 | SSMD [15]: 1.64 | cell count [15]: 7350 | plate-normalised HSF1 focus index [15]: 1.1 (inactive) | z-score [11, 20]: -0.333 (inactive) | z-score [11, 21]: 0.34 | z-score [12]: 0.03 (inactive)

CCOc1ccc(Nc2nc(-c3c(C)nc4ccccn34)cs2)cc1
remaining activity [2]: 103% (inactive) | AC50 [3]: 0.0661 µM (active) | AC50 [5]: 16.6 µM (active) | AC50 [13]: 0.059 µM (active) | AC50 [7]: 0.0372 µM (active) | outcome [8]: inactive | AC50 [9]: 0.0525 µM (active) | IC50 [14]: 0.372 µM (active) | fold change [10, 16]: 1.03 (inactive) | fold change [10, 17]: 1.27 | cell count [10, 18]: 2200 | cell count [10, 19]: 2140 | SSMD [15]: 4.16 | cell count [15]: 6300 | plate-normalised HSF1 focus index [15]: 1.25 (inactive) | z-score [12]: -0.68 (inactive)

COc1nccc(-c2c(-c3ccc(F)cc3)ncn2C2CCC(O)CC2)n1 (stereo not drawn)
parasite load remaining [1]: 41% (inactive) | viability [1]: 82.3% | remaining activity [2]: 92.5% (inactive) | outcome [3]: inactive | outcome [4]: inactive | outcome [5]: inactive | outcome [6]: inactive | outcome [8]: inactive | outcome [9]: inactive | outcome [14]: inactive | fold change [10, 16]: 0.979 (inactive) | fold change [10, 17]: 0.79 | cell count [10, 18]: 6910 | cell count [10, 19]: 7050 | z-score [12]: 0.59 (inactive)

Fc1ccc(Cl)cc1-c1nc(Nc2ccncc2)c2nccnc2n1
remaining activity [2]: 110% (inactive) | AC50 [3]: 23.5 µM (active) | outcome [4]: inactive | outcome [5]: inactive | outcome [6]: inactive | outcome [8]: inactive | outcome [14]: inactive | fold change [10, 16]: 0.904 (inactive) | fold change [10, 17]: 1.34 | cell count [10, 18]: 8670 | cell count [10, 19]: 9590 | z-score [12]: 1.11 (inactive)

O=C1Nc2ccc(I)cc2/C1=C/c1cc(Br)c(O)c(Br)c1
remaining activity [2]: 117% (inactive) | outcome [3]: inactive | outcome [5]: inactive | outcome [13]: inactive | outcome [8]: inactive | outcome [9]: inactive | fold change [10, 16]: 0.983 (inactive) and 1.01 (inactive) and 0.869 (inactive) | fold change [10, 17]: 1.44 and 1.3 and 0.748 | cell count [10, 18]: 8580 and 4160 and 8980 | cell count [10, 19]: 8730 and 4120 and 10300 | z-score [12]: -0.635 (inactive) and -0.18 (inactive)
